{"source": "PubChem BioAssay (Tox21)", "note": "Results filed as inconclusive are left out. Values without a mark were called inactive. Activity calls are given as the source filed them. Calls come from the whole dose curve; as a rule, active = well fitted cell-killing curve with a large enough effect in the repeat runs; inconclusive = weak or mixed curves, or effect the other way; inactive = no such curve, though single readings can be large or run the other way. % is set by controls: 0 for no effect and ±100 for the full control effect; potency is the fitted concentration of half-maximal effect.", "data": [{"test": "qHTS assay to identify small molecule agonists of the estrogen receptor alpha (ER-alpha) signaling pathway in the presence of an antagonist - cell viability counter screen (AID 1259386);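 note: cells exposed to compounds for 22 h at 37 °C before the viability read; nearly all actives have a fitted effect of over 30% in size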", "settings": "VM7Luc4E2 viability, CellTiter-Fluor fluorescence, 22 h; series mostly up to 92.4 µM; activity change, negative = cytotoxicity: at the top concentration", "text": "National Center for Advancing Translational Sciences [NCATS]\nNIH Chemical Genomics Center [NCGC]\nU.S. Environmental Protection Agency [EPA]\nNational Institutes of Environmental Health Sciences [NIEHS]\nNational Toxicology Program [NTP]\nU.S. Food and Drug Administration [FDA]\nEstrogen receptor (ER), a member of nuclear hormone receptor plays an important role in development, metabolic homeostasis and reproduction. Two subtypes of ER, ER-alpha and ER-beta, have similar expression patterns with some uniqueness in both types. Endocrine disrupting chemicals (EDCs) and their interactions with steroid hormone receptors like ER causes disruption of normal endocrine function. Therefore, it is important to understand the effect of environmental chemicals in ER signaling pathway. For identifying ER agonists, VM7Luc4E2 cell line has been used in the current assay.\nVM7Luc4E2 cell line (provided by Denison MS, University of California) endogenously expresses full-length ER-alpha and is stably transfected with a plasmid containing four estrogen responsive elements (ERE) upstream of a luciferase reporter gene. This current screening for measuring luciferase reporter gene activity using VM7Luc4E2 cells against Tox21 10K library collection is a confirmation study on agonist mode screening in presence of ER-antagonist (ICI-182,780) at 10.0nM final concentration. The cytotoxicity of the compounds was tested in parallel by measuring the cell viability using CellTiter-Fluor assay system (Promega, Madison, WI) in the same wells.\nTox21 Assay Protocol Summary:\nVM7Luc4E2 cells were cultured in phenol red free assay medium containing 10% charcoal stripped FBS for 5 days prior to the assay. The cells were dispensed at 4,000 cells in 4uL of assay medium per well into white wall/solid-bottom 1536-well plates (Corning Life Sciences, Corning, NY) using a Multidrop Combi (Thermo Fisher Scientific Inc., Waltham, MA) dispenser. After the assay plates were incubated at 37C and 5% CO2 for 24hr, 1uL of 10.0nM (final concentration) ICI-182,780 or assay buffer was added using two separate tips of Flying Reagent Dispenser (FRD, Aurora Discovery, San Diego, CA). Then 23nL of compounds dissolved in DMSO at 15 concentrations and positive controls or DMSO only was transferred to the assay plates by a Pintool station (Wako, San Diego, CA). The assay plates were incubated at 37C and 5% CO2 for 22hr. After 21hr incubation at 37C, 1uL/well CellTiter-Fluor reagent (Promega Corporation, Madison, WI) was added to each well using FRD and after 1hr incubation at 37C and 5% CO2, the fluorescence signal was measured on ViewLux plate reader (PerkinElmer, Shelton, CT).", "values": [{"smiles": "COC(=O)CC(=O)C(C)(C)C", "activity change, negative = cytotoxicity": "-4.47%"}, {"smiles": "CC(=O)OCC(=O)[C@H]1CC[C@H]2[C@@H]3CCC4=CC(=O)CC[C@]4(C)[C@H]3CC[C@]12C", "activity change, negative = cytotoxicity": "1.37% [at 42.5 µM]"}, {"smiles": "Cc1cnc(C)c(C)n1", "activity change, negative = cytotoxicity": "-0.387%"}, {"smiles": "CCCCCCOC(=O)C(C)C", "activity change, negative = cytotoxicity": "-3.31%"}, {"smiles": "O=C(O)c1ccccc1NCCc1ccccc1", "activity change, negative = cytotoxicity": "2.83% [at 42.5 µM]"}, {"smiles": "COCc1c(C(C)C)nc(C(C)C)c(/C=C/[C@@H](O)C[C@@H](O)CC(=O)O)c1-c1ccc(F)cc1", "Potency": "inactive"}, {"smiles": "CCCOC(=O)c1ccc(N)cc1", "activity change, negative = cytotoxicity": "3.13% [at 42.5 µM]"}, {"smiles": "CC(=O)[C@H]1CC[C@H]2[C@@H]3C=CC4=CC(=O)CC[C@@]4(C)[C@@H]3CC[C@]12C", "activity change, negative = cytotoxicity": "0.996% [at 42.5 µM]"}, {"smiles": "CCCCCCCCCCCCCCCCBr", "activity change, negative = cytotoxicity": "0.981% [at 19 µM]"}, {"smiles": "CCCOc1ccc(S(=O)(=O)N2CCN(CC)CC2)cc1-c1nc2c(CC)n(Cc3ccccn3)nc2c(=O)[nH]1", "activity change, negative = cytotoxicity": "-6.14%"}, {"smiles": "Cc1c(C(=O)NN2CCCCC2)nn(-c2ccc(Cl)cc2Cl)c1-c1ccc(Cl)cc1", "activity change, negative = cytotoxicity": "1.17% [at 42.5 µM]"}, {"smiles": "CCCCCCCCCCCCCCC[C@H](O)[C@@H](N)CO", "activity change, negative = cytotoxicity": "3.58% [at 42.5 µM]"}, {"smiles": "CC(C)=CC=O", "activity change, negative = cytotoxicity": "-0.263%"}, {"smiles": "C(=C\\c1ccccc1)/CN1CCN(C(c2ccccc2)c2ccccc2)CC1", "activity change, negative = cytotoxicity": "-2.64% [at 42.5 µM]"}, {"smiles": "CCCCC(=O)O[C@]1(C(=O)CO)CC[C@H]2[C@@H]3CCC4=CC(=O)CC[C@]4(C)[C@H]3[C@@H](O)C[C@@]21C", "activity change, negative = cytotoxicity": "3.64% [at 42.5 µM]"}, {"smiles": "O=S(=O)(c1ccccc1)c1ccc(Cl)cc1", "activity change, negative = cytotoxicity": "3.42%"}, {"smiles": "COc1cc2[nH]c(=O)[nH]c(=O)c2cc1OC", "activity change, negative = cytotoxicity": "0.726% [at 42.5 µM]"}, {"smiles": "O=S1OCCO1", "activity change, negative = cytotoxicity": "0.0632%"}, {"smiles": "CCC(C(=O)OCCN(CC)CC)c1ccccc1", "note": "(stereo not given)", "activity change, negative = cytotoxicity": "-0.338% [at 42.5 µM]"}, {"smiles": "O=C(O)c1c(O)c(-c2ccccc2)nc2ccccc12", "activity change, negative = cytotoxicity": "6.71% [at 42.5 µM]"}, {"smiles": "CCCCOC(=O)CCS", "activity change, negative = cytotoxicity": "1.79%"}, {"smiles": "CC(CCc1ccc2c(c1)OCO2)NN", "note": "(stereo not given)", "activity change, negative = cytotoxicity": "2.08% [at 42.5 µM]"}, {"smiles": "COc1ccccc1N=Nc1c(S(=O)(=O)O)cc2cc(S(=O)(=O)O)cc(NC(C)=O)c2c1O", "Potency": "22.9 µM (active)"}, {"smiles": "Nc1ccc(S(=O)(=O)O)cc1", "activity change, negative = cytotoxicity": "2.41%"}, {"smiles": "CC(N)CN", "note": "(stereo not given)", "activity change, negative = cytotoxicity": "-5.39%"}, {"smiles": "Nc1nc(Cl)nc2c1ncn2[C@@H]1O[C@H](CO)[C@@H](O)[C@@H]1F", "activity change, negative = cytotoxicity": "1.71% [at 42.5 µM]"}, {"smiles": "CC#N", "activity change, negative = cytotoxicity": "1.31%"}, {"smiles": "CC(C)C(OC(=O)c1ccccc1)C(C)(C)COC(=O)c1ccccc1", "note": "(stereo not given)", "activity change, negative = cytotoxicity": "-9.65%"}, {"smiles": "O=C(O)c1snc(Cl)c1Cl", "activity change, negative = cytotoxicity": "0.565%"}, {"smiles": "CN1CCN(CCCN2c3ccccc3Sc3ccc(S(=O)(=O)N(C)C)cc32)CC1", "activity change, negative = cytotoxicity": "-13.3% [at 42.5 µM]"}, {"smiles": "O=C1NCCN1", "activity change, negative = cytotoxicity": "4.87%"}, {"smiles": "CC(C)(O)c1ccccc1CC[C@@H](SCC1(CC(=O)O)CC1)c1cccc(/C=C/c2ccc3ccc(Cl)cc3n2)c1", "activity change, negative = cytotoxicity": "6.08% [at 42.5 µM]"}, {"smiles": "CCOC(=O)c1ccccc1OC", "activity change, negative = cytotoxicity": "0.403%"}, {"smiles": "Oc1ccc(Nc2ccccc2)cc1", "activity change, negative = cytotoxicity": "-7.26%"}, {"smiles": "OC(CCCN1CCCCC1)(c1ccccc1)c1ccccc1", "activity change, negative = cytotoxicity": "-11.5% [at 42.5 µM]"}, {"smiles": "C1COCO1", "activity change, negative = cytotoxicity": "0.59%"}, {"smiles": "CCC(C)=O", "activity change, negative = cytotoxicity": "2.23%"}, {"smiles": "O=C(CCCCCCCCC#CI)Oc1ccccc1", "activity change, negative = cytotoxicity": "-0.314% [at 42.5 µM]"}, {"smiles": "CCNC(=O)N1CCN(CCCC(c2ccc(F)cc2)c2ccc(F)cc2)CC1", "Potency": "23.7 µM (active)"}, {"smiles": "CC1CC(O)CC(C)(C)C1", "note": "(stereo not given)", "activity change, negative = cytotoxicity": "-0.336%"}]}]}
